Test results: PubChem BioAssay (Tox21)
Results filed as inconclusive are left out. Activity calls are given as the source filed them. Calls follow the shape of the dose curve; as a rule, active = well fitted cell-killing curve with a large enough effect in the repeat runs; inconclusive = weak or mixed curves, or effect the other way; inactive = flat fitted curve, though single readings scatter.

Assay: qHTS assay to identify small molecule agonists of the sonic hedgehog signaling (Shh) pathway - cell viability counter screen (AID 1259366); also: nearly all actives have a fitted effect of over 50% in size
Conditions: NIH/3T3 Gli1-Luc viability, CellTiter-Fluor, 24 h; series mostly up to 92.4 µM; viability change, negative = cytotoxic: at the top concentration
Text: National Center for Advancing Translational Sciences [NCATS]
NIH Chemical Genomics Center [NCGC]
U.S. Environmental Protection Agency [EPA]
National Institutes of Environmental Health Sciences [NIEHS]
National Toxicology Program [NTP]
U.S. Food and Drug Administration [FDA]
The sonic hedgehog (Shh) pathway is essential for normal embryonic development. Dysregulation of the Shh pathway can cause severe developmental defects in organs. Therefore chemicals that interfere with the pathway are potential developmental toxicants. A cell line designated 3T3Gli1-Luc (DMB/OARSA/CFSAN/FDA, Laurel, MD), a NIH/3T3 derived clone containing stably integrated Gli1-Luc reporter is used to detect chemical interference of the Shh pathway, by changes in the expression of the firefly Luc gene under the control of the Gli1 transcriptional response element. This cell line was used to screen Tox21 libraries for identifying and prioritizing the potential developmental toxicants that interfere Shh pathway. The cytotoxicity of the compounds was tested in parallel by measuring the cell viability using CellTiter-Fluor assay system (Promega, Madison, WI) in the same wells.
Tox21 Assay Protocol Summary:
3T3 Gli1-Luc cells were dispensed at 2,000 per well in 5uL of culture medium into white solid bottom 1536-well plates (Greiner Bio-One, Monroe, NC) using a Multidrop Combi (Thermo Scientific, Waltham, MA) dispenser. The assay plates were incubated at 37 C and 5% CO2 for 4hr, and then 23nL of compounds dissolved in DMSO and positive control were transferred using a Pintool station (Wako, San Diego, CA). The assay plates were incubated at 37C and 5% CO2 for 24hr. For viability read, after 23hr of compound treatment, 1uL of CellTiter-Fluor reagent (Promega Corporation, Madison, WI) was added to each well of the assay plates using Flying Reagent Dispenser (FRD, Aurora Discovery, San Diego, CA) and incubated the assay plates at 37C for 1hr. The fluorescence signal was quantified using a ViewLux plate reader (Perkin Elmer, Shelton, CT).
% is scaled to controls: 0 for no effect and ±100 for the full control effect; potency is read from the fitted curve at half-maximal effect.

SMILES	viability change, negative = cytotoxic	Potency
CC(C)C=O	0.848% (inactive)	
C/C=C/C=C/C=O	-5.98% (inactive)	
COC(=O)CS	0.578% (inactive)	
CC(=O)NC1(c2cccc(F)c2)CCN(CC[C@@]2(c3ccc(Cl)c(Cl)c3)CN(c3ccccc3)C(=O)CO2)CC1		24.4 µM (active)
CCCCC(CC)CN (stereo not given)	1.36% (inactive)	
CN1C(=O)c2ccccc2C1=O	2.42% (inactive)	
FC(F)(F)c1ccccc1Cl	0.279% (inactive)	
CC(=O)OCC(=O)NCCCOc1cccc(CN2CCCCC2)c1	5.02% [at 42.5 µM] (inactive)	
O=C1c2ccccc2C(=O)N1CCc1noc(-c2ccc(CN3CCCCCC3)s2)n1	-7.47% (inactive)	
C=C1CCC2CC1C2(C)C (stereo not given)	0.811% (inactive)	
Oc1c(I)cc(I)c2cccnc12	11.2% [at 42.5 µM] (inactive)	
Brc1cc(Br)c(Oc2cc(Br)c(Br)cc2Br)cc1Br	5.04% [at 42.5 µM] (inactive)	
CC(=O)c1cc2ccccc2s1	-6.82% [at 42.5 µM] (inactive)	
Cc1cc(=O)c2c(O)c3c(O)cc(=O)c4c3c3c(cc(O)c1c23)C(C)(C)C=4O	17.6% [at 19 µM] (inactive)	
O=C=Nc1cccc(C(F)(F)F)c1	1.69% (inactive)	
OC[C@H]1O[C@@H](n2cnc3c(=S)nc[nH]c32)[C@H](O)[C@@H]1O	0.619% [at 42.5 µM] (inactive)	
C/C=C(/C(=C/C)c1ccc(O)cc1)c1ccc(O)cc1	-21% [at 42.5 µM] (inactive)	
CCOC(=O)/C=C/C(=O)OCC	-2.92% (inactive)	
CN1C(=O)N(c2ccccc2Br)Cc2cnc(Nc3ccc4c(c3)OCC(CO)O4)nc21 (stereo not given)		0.193 µM (active)
CC(CC1c2ccccc2CCc2ccccc21)CN(C)C (stereo not given)	3.89% [at 42.5 µM] (inactive)	

SMILES	viability change, negative = cytotoxic	Potency
CS(=O)(=O)c1ccc(-c2cn3ccccc3n2)cc1	9.19% [at 42.5 µM] (inactive)	
CCCCCCNC(=O)n1cc(F)c(=O)[nH]c1=O	-5.67% [at 42.5 µM] (inactive)	
C=C(C)C(=O)OCCCCCCCCCCCCC	1.11% (inactive)	
Brc1cc2ccccc2c2ccccc12	-3.18% (inactive)	
Cc1ccc(Cl)c(Nc2ccccc2C(=O)O)c1Cl	8.24% [at 42.5 µM] (inactive)	
CC(CCC(=O)O)C(=O)O (stereo not given)	8% (inactive)	
C[C@@]12CCC[C@H]1[C@@H]1CC[C@H]3C[C@@H](O)CC[C@]3(C)[C@H]1CC2	1.79% [at 42.5 µM] (inactive)	
CCCCN(CCCC)C(C(N)=O)c1ccc(OC)cc1 (stereo not given)	-5.18% [at 42.5 µM] (inactive)	
CC1=C(Br)C(=O)C(Br)=C/C1=C(/c1ccccc1S(=O)(=O)O)c1cc(Br)c(O)c(Br)c1C		18.6 µM (active)
C=C(C)CCCC(C)CCO (stereo not given)	-1.12% (inactive)	
c1ccc2c(c1)CCc1ccccc1N2		inactive
O=C(Cn1ccnc1[N+](=O)[O-])NCCO	2.08% [at 42.5 µM] (inactive)	
CCOC(=O)c1ccccc1C(=C1C=C(Br)C(=O)C(Br)=C1)c1cc(Br)c(O)c(Br)c1	-3.31% [at 42.5 µM] (inactive)	
CCCCOc1ccc(OCCCN2CCOCC2)cc1	0.127% [at 42.5 µM] (inactive)	
COC(=O)c1nc(Cl)c(Cl)nc1N		10.6 µM (active)
CC[N+](CC)(CCNC(=O)C(=O)NCC[N+](CC)(CC)Cc1ccccc1Cl)Cc1ccccc1Cl	-0.951% [at 42.5 µM] (inactive)	
CNC(=O)c1cnn(-c2nc(N)c3ncn([C@@H]4O[C@H](CO)[C@@H](O)[C@H]4O)c3n2)c1	1.67% [at 42.5 µM] (inactive)	
C=C(C)C(=O)OCCOCCOC(=O)C(=C)C	-9.78% (inactive)	
CCOC(=O)c1ccc(OCCN2C[C@H](O)[C@@H](O)[C@H](O)[C@H]2CO)cc1	1.52% [at 42.5 µM] (inactive)	
O=C(Nc1cccc2c(=O)cc(-c3nn[nH]n3)oc12)c1ccc(OCCCCc2ccccc2)cc1	-19.1% [at 42.5 µM] (inactive)	
